Test in all cases: DAPPL (digital affinity profiling via proximity ligation, sequencing); 10 mM Tris-HCl pH 7.5, 50 mM NaCl, 1 mM DTT, 4% glycerol, room temperature, 30 min; GST-TFs on glutathione beads, 16-mer random dsDNA library, 0.1% formaldehyde crosslink after washing; high values mean tight binding
Common to all, as to conditions: protein: recombinant; tags: N-terminal GST; dsDNA, one strand shown

The target of one assay is T1, FLI1 (Homo sapiens, UniProt Q01543 1-452).
T1 sequence: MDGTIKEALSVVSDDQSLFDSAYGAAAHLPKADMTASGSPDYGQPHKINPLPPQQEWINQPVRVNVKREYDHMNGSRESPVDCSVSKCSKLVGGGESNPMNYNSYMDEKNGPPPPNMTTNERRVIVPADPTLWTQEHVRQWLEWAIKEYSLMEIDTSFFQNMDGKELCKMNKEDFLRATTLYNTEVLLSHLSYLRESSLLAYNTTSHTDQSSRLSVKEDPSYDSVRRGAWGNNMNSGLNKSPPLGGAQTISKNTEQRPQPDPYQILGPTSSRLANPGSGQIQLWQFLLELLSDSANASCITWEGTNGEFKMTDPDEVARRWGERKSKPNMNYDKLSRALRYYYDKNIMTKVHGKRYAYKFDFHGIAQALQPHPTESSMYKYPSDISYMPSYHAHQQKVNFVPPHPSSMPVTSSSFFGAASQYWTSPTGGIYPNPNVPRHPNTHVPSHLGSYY
Put shortly: (§1)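 Beads coated with glutathione captured GST-fused human transcription factors that had been expressed in yeast, and the factors were then given DNA barcodes and pooled with a tag-only sample. The pools were incubated with 200 nmole of a random double-stranded 16-mer DNA library in Tris/NaCl/DTT/glycerol buffer for 30 min at room temperature, washed, crosslinked with 0.1% formaldehyde and proximity-ligated with BsaI/T4 ligase at 37 °C for 1 h. PCR amplification and Illumina NextSeq500 sequencing came last. Binding signal is each hexamer's read frequency for a factor divided by its frequency for the tag-only sample.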

A further assay concerns the target T2, ELK1 (Homo sapiens, UniProt P19419 1-428).
T2 sequence: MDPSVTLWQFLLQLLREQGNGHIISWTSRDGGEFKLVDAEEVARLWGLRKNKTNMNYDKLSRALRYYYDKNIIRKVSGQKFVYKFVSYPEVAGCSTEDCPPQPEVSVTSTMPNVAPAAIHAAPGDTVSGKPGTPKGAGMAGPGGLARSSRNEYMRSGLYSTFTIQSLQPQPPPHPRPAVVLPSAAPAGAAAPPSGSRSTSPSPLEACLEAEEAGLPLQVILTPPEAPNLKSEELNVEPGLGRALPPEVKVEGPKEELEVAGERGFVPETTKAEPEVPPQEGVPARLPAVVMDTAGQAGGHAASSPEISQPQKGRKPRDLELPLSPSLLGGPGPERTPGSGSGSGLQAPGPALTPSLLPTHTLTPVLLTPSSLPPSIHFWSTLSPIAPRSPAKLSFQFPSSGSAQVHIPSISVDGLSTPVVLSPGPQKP
Summed up:
as §1

The target of another assay is ELF1 (Homo sapiens, UniProt P32519 1-619). Put shortly: as §1
Another assay concerns the target SPIB (Homo sapiens, UniProt Q01892 1-262). Summed up: as §1
Another assay addresses ETV5 (Homo sapiens, UniProt P41161 1-510). Put shortly: as §1
The next assay addresses T3, SPIC (Homo sapiens, UniProt Q8N5J4 1-248).
T3 sequence: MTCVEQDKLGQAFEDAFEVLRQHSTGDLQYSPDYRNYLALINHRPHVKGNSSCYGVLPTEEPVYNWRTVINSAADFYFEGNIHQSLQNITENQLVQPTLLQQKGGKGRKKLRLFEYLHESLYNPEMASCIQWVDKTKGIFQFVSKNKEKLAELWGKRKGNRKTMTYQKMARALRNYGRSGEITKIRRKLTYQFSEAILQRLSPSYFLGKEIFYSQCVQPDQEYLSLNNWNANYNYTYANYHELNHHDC
Summed up:
as §1

In another assay the target is T4, ETV3 (Homo sapiens, UniProt P41162-2 1-143).
T4 sequence: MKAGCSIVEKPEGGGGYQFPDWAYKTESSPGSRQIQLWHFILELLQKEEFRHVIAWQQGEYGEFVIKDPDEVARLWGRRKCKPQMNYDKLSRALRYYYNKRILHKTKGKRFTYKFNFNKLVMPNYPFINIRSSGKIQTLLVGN
Summed up: as §1

This passage reports binding signal results from paper PMC7862700, “An all-to-all approach to the identification of sequence-specific readers for epigenetic DNA modifications on cytosine”.

ETV5, sequence (P41161 whole entry): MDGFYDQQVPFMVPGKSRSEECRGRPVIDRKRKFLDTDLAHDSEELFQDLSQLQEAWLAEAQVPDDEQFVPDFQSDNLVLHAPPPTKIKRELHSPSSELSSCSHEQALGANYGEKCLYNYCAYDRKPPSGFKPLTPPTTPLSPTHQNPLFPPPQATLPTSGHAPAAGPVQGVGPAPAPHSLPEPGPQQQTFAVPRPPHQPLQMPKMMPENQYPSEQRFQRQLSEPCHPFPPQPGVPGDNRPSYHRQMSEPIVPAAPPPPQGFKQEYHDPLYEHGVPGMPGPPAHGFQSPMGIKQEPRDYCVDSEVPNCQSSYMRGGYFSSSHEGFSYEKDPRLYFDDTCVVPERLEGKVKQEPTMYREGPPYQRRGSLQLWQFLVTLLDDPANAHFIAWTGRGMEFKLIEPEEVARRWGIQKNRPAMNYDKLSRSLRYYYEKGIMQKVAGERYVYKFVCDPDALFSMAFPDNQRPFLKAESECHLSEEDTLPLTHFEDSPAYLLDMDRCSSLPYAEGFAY
SPIB, sequence (Q01892 whole entry): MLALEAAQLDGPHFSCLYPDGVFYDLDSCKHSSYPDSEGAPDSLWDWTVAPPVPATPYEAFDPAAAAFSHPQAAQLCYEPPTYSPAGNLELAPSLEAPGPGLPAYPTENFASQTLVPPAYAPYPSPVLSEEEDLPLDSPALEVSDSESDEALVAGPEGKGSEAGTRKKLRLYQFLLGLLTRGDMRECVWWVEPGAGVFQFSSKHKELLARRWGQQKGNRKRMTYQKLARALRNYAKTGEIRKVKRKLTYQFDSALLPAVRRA
ELF1, sequence (P32519 whole entry): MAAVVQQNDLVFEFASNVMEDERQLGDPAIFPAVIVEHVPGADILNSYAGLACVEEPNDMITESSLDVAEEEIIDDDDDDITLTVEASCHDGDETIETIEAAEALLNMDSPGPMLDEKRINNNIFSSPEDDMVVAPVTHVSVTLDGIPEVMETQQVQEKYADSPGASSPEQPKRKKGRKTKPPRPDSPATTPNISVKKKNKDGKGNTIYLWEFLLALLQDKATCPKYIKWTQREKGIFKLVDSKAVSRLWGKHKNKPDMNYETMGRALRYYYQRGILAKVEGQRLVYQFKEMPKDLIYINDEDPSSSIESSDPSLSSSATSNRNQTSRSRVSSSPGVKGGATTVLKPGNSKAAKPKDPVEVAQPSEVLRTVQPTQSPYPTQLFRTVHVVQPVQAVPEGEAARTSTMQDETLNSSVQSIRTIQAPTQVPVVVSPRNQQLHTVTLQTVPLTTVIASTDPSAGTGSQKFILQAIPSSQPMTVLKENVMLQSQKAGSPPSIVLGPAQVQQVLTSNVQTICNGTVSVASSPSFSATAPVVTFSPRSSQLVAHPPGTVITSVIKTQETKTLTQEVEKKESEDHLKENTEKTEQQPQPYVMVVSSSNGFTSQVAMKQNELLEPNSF

On to GGTATG, for which the binding signal with FLI1 was 1.01 fold enrichment (6-mer frequency, TF over GST control); in the assay with ELK1, 1.03 fold enrichment (6-mer frequency, TF over GST control); with ELF1 it was 1.01 fold enrichment (6-mer frequency, TF over GST control); with SPIB it was 1.02 fold enrichment (6-mer frequency, TF over GST control); with ETV5 it was 1.01 fold enrichment (6-mer frequency, TF over GST control); in the assay with SPIC, 1.22 fold enrichment (6-mer frequency, TF over GST control). The binding signal in the assay with ETV3 is 1.02 fold enrichment (6-mer frequency, TF over GST control).
